Test results taken from the supplement of paper PMC10849652.
Targets with a hit are over-represented here; the source holds about 8,800 in all. About 0.5% of all pairs of compound and target were hits.

Assays:
Assay in all cases: log2 fold change, soluble protein after heating vs DMSO (PISA); higher = thermal stabilisation; K562 lysate, 10 uM; active = over 0.2 and 3.5 SD of the protein, either way, in both replicates (recomputed)
[1] = compound: C1=CC=C(C=C1)[C@H](COC2=CC3=C(C=C2)NC(=O)N3)NC(=O)C4=CC=CN(C4=O)CC5=CC(=C(C=C5)F)F
Method in brief: (§1)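 Values give the log-two fold change in thermal stability against solvent controls, from duplicates. Crude K562 extract at 1 mg/mL protein, made by dounce homogenisation in PBS pH 7.4 with 1 mM MgCl2, was treated with 10 μM compound for 30 min. After 3 min heating across 48°C-58°C, aliquots were pooled, adjusted to 0.5% NP-40 at 4°C and centrifuged at 21,000xg for 90 min. The supernatant was measured by TMTpro 16plex LC-MS/MS with channel sums equalised.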

[2] = compound: CC1=C(SC2=C1C(=N[C@H](C3=NN=C(N32)C)CC(=O)N)C4=CC=C(C=C4)Cl)C
Method in brief: as §1

[3] = compound: Cc1sc2c(c1C)C(c1ccc(Cl)cc1)=N[C@@H](CC(=O)OC(C)(C)C)c1nnc(C)n1-2
Method in brief: as §1

[4] = compound: c1ccc([C@@H]2C[C@H]2NC2CCNCC2)cc1
Method in brief: as §1

[5] = compound: CC1=C2C(=CC=C1)N=C(N(C2=O)C3=CC=CC=C3C)CN4C=NC5=C(N=CN=C54)N
Method in brief: as §1

Measured: log2 fold change

BNIP3 (UniProt Q12983)
UniProt Q12983, sequence (Q12983 whole entry, looked up): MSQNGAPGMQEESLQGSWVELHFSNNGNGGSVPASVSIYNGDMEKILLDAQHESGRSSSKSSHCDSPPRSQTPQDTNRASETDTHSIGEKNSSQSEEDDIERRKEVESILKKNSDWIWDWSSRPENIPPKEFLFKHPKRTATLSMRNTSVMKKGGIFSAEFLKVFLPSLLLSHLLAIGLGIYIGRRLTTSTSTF
inactive: [1] 0.034 | [2] -0.053 | [3] -0.023 | [4] -0.074

C3AR1 (UniProt Q16581)
UniProt Q16581, sequence (Q16581 whole entry, looked up): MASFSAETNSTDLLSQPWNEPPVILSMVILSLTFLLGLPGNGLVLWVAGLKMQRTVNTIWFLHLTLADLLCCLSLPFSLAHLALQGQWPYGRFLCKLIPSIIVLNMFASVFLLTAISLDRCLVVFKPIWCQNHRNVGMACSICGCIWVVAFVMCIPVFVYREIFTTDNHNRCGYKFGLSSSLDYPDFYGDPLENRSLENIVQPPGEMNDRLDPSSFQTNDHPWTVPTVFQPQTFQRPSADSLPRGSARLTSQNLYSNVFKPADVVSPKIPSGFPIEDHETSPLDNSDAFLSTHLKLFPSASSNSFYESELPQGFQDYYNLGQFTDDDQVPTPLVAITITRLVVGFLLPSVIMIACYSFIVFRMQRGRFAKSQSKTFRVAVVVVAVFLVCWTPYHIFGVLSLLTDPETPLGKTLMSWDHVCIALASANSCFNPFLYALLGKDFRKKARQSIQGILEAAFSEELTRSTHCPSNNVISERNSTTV
inactive: [1] 0.121 | [2] 0.024 | [4] -0.083

CDC25A (UniProt P30304)
inactive: [3] -0.064

C6orf120 (UniProt Q7Z4R8)
UniProt Q7Z4R8, sequence (Q7Z4R8 whole entry, looked up): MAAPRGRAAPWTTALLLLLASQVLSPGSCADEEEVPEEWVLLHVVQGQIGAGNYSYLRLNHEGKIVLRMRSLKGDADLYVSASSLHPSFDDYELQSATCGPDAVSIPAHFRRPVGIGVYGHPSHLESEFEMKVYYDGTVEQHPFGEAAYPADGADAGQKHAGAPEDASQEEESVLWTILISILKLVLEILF
inactive: [1] -0.101 | [2] -0.015 | [3] -0.131 | [4] 0.137

C9orf72 (UniProt Q96LT7)
inactive: [1] -0.012 | [2] 0.049 | [3] -0.028 | [4] 0.002

CEP295 isoform 3 (UniProt Q9C0D2)
UniProt Q9C0D2, sequence (Q9C0D2 whole entry, looked up): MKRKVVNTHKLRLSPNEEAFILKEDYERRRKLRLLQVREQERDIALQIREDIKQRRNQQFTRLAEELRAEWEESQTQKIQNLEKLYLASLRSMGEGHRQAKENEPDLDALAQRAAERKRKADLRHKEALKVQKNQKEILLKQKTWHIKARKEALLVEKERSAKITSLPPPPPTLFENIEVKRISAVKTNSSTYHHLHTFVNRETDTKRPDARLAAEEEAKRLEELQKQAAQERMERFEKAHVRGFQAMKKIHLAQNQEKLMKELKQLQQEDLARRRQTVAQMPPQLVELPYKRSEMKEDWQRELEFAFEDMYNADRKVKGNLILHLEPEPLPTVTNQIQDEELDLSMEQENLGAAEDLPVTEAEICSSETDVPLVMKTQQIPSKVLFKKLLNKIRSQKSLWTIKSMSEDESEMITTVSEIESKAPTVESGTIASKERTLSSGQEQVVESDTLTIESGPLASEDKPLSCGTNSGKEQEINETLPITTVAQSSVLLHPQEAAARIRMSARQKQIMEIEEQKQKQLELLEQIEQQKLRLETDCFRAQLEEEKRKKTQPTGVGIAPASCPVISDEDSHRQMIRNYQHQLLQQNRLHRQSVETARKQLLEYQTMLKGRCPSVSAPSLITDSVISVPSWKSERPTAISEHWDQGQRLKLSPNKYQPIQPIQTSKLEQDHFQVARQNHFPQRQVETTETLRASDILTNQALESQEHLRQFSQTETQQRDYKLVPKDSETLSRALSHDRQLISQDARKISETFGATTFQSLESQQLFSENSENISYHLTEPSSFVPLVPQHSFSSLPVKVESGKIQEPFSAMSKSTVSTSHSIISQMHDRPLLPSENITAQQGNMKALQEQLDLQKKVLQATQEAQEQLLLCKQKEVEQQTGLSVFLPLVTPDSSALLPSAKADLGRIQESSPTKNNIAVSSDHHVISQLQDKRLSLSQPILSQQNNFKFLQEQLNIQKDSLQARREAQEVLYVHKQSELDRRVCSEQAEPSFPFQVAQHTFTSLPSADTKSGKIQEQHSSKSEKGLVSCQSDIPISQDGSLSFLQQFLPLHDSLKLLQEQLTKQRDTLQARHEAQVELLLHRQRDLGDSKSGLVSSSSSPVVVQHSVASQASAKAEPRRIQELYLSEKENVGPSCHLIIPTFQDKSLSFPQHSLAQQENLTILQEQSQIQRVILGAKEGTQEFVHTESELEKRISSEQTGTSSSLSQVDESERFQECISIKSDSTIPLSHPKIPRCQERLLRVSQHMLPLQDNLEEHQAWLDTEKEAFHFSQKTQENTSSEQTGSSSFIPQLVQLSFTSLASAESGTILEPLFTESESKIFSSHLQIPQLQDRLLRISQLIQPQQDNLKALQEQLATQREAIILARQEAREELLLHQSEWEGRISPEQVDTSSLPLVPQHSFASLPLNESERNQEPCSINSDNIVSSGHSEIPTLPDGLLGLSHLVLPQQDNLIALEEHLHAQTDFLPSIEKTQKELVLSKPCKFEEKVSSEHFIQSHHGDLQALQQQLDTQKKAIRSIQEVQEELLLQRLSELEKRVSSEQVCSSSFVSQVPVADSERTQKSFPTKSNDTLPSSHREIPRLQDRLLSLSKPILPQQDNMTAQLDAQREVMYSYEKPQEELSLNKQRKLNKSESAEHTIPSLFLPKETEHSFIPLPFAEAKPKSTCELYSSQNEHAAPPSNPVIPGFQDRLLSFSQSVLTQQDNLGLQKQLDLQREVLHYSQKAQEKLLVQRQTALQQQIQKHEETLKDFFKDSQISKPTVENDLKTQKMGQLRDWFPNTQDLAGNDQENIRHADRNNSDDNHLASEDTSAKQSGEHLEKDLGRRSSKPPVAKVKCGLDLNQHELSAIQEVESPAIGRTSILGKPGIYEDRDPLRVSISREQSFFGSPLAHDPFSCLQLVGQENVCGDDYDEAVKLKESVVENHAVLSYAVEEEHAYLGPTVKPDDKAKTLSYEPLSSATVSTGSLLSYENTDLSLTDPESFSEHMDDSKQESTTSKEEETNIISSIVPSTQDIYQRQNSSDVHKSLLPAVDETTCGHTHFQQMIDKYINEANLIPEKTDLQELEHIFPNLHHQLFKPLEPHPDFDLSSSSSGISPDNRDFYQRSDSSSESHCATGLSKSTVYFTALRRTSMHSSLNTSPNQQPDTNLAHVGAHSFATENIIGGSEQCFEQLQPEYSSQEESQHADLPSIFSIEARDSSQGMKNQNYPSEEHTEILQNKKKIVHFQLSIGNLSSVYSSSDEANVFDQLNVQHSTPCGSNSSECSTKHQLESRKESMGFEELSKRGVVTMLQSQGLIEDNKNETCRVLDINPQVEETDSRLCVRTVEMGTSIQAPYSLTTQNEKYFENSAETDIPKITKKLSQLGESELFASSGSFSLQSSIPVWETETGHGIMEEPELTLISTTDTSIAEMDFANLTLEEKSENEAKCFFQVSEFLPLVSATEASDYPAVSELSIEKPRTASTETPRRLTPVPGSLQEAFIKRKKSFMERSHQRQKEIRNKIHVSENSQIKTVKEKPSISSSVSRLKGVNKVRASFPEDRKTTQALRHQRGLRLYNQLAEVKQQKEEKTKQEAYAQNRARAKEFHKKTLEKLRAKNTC
inactive: [1] -0.154 | [2] 0.045 | [4] 0.024

B3GALT6 (UniProt Q96L58)
UniProt Q96L58, sequence (Q96L58 whole entry, looked up): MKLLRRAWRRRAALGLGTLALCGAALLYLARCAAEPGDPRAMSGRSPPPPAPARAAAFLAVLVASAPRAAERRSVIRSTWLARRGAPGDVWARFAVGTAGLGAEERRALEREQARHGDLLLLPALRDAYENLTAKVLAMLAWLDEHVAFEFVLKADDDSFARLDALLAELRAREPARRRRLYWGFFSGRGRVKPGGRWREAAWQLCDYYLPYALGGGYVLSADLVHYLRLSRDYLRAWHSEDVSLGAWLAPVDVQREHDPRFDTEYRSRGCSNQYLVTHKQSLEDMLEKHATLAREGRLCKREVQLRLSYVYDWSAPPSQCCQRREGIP
inactive: [1] 0.055 | [2] 0.041 | [3] 0.269

CENPV (UniProt Q7Z7K6)
inactive: [1] 0.059 | [2] -0.217 | [5] -0.201 | [4] 0.166

CCND3 (UniProt P30281)
inactive: [1] 0.043 | [2] 0.051 | [3] 0.036 | [4] -0.023

CASP7 isoform 3 (UniProt P55210)
UniProt P55210, sequence (P55210 whole entry, looked up): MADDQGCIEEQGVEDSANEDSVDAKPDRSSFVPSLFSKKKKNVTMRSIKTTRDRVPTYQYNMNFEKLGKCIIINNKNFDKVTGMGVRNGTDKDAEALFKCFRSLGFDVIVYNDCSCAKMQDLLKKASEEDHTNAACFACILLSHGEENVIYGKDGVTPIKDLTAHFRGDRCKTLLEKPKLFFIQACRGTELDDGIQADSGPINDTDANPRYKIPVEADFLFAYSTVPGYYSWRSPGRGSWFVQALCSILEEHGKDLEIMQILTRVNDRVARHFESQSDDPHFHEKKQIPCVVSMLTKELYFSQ
inactive: [1] 0.035 | [2] -0.02 | [3] -0.105

CACUL1 (UniProt Q86Y37)
UniProt Q86Y37, sequence (Q86Y37 whole entry, looked up): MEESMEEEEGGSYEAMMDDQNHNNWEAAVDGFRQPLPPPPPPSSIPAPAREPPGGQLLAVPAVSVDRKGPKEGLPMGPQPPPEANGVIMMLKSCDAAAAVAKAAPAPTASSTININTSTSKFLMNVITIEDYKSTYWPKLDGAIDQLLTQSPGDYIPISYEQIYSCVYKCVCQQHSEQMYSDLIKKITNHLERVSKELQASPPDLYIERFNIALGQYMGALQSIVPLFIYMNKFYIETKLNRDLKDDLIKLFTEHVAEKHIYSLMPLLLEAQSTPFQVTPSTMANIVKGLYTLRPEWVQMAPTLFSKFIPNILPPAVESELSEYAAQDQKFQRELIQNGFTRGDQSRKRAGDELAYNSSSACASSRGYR
inactive: [5] -0.046 | [3] 0.088 | [4] 0.111

CD80 (UniProt P33681)
UniProt P33681, sequence (P33681 whole entry, looked up): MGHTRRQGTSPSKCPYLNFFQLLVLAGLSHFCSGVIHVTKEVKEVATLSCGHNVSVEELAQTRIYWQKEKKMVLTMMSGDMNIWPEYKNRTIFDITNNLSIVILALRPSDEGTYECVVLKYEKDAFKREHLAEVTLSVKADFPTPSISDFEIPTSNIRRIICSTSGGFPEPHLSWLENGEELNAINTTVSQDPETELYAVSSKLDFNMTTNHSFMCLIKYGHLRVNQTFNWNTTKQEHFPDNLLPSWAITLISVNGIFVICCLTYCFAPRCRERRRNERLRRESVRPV
inactive: [5] 0.032 | [3] 0.018 | [4] 0.048

BRAF, A0A2R8Y8E0
inactive: [5] -0.13
